Test results: PubChem BioAssay (Tox21)
A number with no mark means an inactive call. Records with an inconclusive call do not appear. A call without a number means that no potency is given here. Active and inactive are the calls of the source. Unless noted, calls come from the whole dose curve; as a rule, active = well fitted curve in the direction sought with a large enough effect in the repeat runs; inconclusive = weak or mixed curves; inactive = no such curve, though single readings can be large; an effect the other way counts as inactive or inconclusive.

Columns and labels:
[1] = A CellTox Green Cytotoxicity Assay to monitor cytotoxicity in HepG2 cells - 0 hour (AID 1224882); note: nearly all actives have a fitted effect of over 35% in size
Outline: (§1)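 Fluorescent DNA-binding dye, 600 HepG2 cells/well, 5 h preincubation then compound in DMSO; same plates read at 0–40 h, 37 C.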

[2] = A CellTox Green Cytotoxicity Assay to monitor cytotoxicity in HepG2 cells - 32 hour (AID 1224883); note: nearly all actives have a fitted effect of over 50% in size
Outline: as §1

[3] = A CellTox Green Cytotoxicity Assay to monitor cytotoxicity in HEK293 cells - 8 hour (AID 1224884); note: nearly all actives have a fitted effect of over 35% in size
Outline: (§2)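 Homogeneous no-lysis format: HEK293 cell suspension mixed with CellTox Green reagent, seeded, incubated 5 h at 37 C/5% CO2, then dosed by pintool with compound in DMSO.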

[4] = qHTS RealTime-Glo MT Cell Viability Assay in HepG2 cells - 16 hour (AID 1224885); note: nearly all actives have a fitted effect of over 50% in size
Outline: (§3)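 Real-time, nonlytic viability: 600 HepG2 cells/well mixed with NanoLuc enzyme plus prosubstrate; 5 h settle, compound (DMSO) added by pintool; luminescence monitored over 40 h at 37 C.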

[5] = qHTS RealTime-Glo MT Cell Viability Assay in HEK293 cells - 24 hour (AID 1224886); note: top concentration of the series differs between compounds; nearly all actives have a fitted effect of over 50% in size
Outline: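 Cells + reagent dispensed (600 cells/well, HEK293) → 5 h at 37 C/5% CO2 → 23 nL compound in DMSO pinned → 40 h at 37 C → luminescence read at 0, 8, 16, 24, 32, 40 h.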

[6] = qHTS RealTime-Glo MT Cell Viability Assay in HEK293 cells - 8 hour (AID 1224887); note: top concentration of the series differs between compounds; nearly all actives have a fitted effect of over 50% in size
Outline: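 Measured as luminescence from the same continuously cultured HEK293 wells at successive time points (0, 8, 16, 24, 32, 40 h) after compound addition. Reagent present from seeding; dosing at 5 h; incubation 37 C.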

[7] = A CellTox Green Cytotoxicity Assay to monitor cytotoxicity in HEK293 cells - 16 hour (AID 1224888); note: nearly all actives have a fitted effect of over 35% in size
Outline: as §2

[8] = qHTS RealTime-Glo MT Cell Viability Assay in HepG2 cells - 0 hour (AID 1224889); note: nearly all actives have a fitted effect of over 50% in size
Outline: as §3

[9] = A CellTox Green Cytotoxicity Assay to monitor cytotoxicity in HepG2 cells - 8 hour (AID 1224890); note: nearly all actives have a fitted effect of over 45% in size
Outline: as §1

[10] = qHTS assay to identify small molecule antagonists of the estrogen receptor alpha (ER-alpha) signaling pathway using the BG1 cell line in the presence of 0.1 nM 17-beta-estradiol - cell viability counter screen (AID 1259241); note: nearly all actives have a fitted effect of over 40% in size
Outline: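 Live-cell protease activity (CellTiter-Fluor fluorescence, 30 min) was read in the same wells after VM7Luc4E2 cells had been exposed to compounds with 0.1 nM 17beta-estradiol for 22 hr at 37C.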

[11] = qHTS assay to identify small molecule antagonists of the androgen receptor (AR) signaling pathway using the MDA cell line in the presence of 0.5 nM R1881 - cell viability counter screen (AID 1259242); note: nearly all actives have a fitted effect of over 45% in size
Outline: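 Human breast carcinoma MDA-kb2 cells, cultured without CO2, receive compounds alongside 0.5 nM (final) R1881 agonist. After 16 hr at 37C, viability is taken as live-cell protease signal.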

[12] = target: Estrogen receptor (Homo sapiens) (UniProt P03372); assay: qHTS assay to identify small molecule antagonists of the estrogen receptor alpha (ER-alpha) signaling pathway using the BG1 cell line in the presence of 0.1 nM 17-beta-estradiol (AID 1259244); note: nearly all actives have a fitted effect of over 50% in size; note: potency is the fitted concentration of half-maximal effect
Outline: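 Seeding of stripped-serum-adapted VM7Luc4E2 cells, 24 h attachment, compound transfer, then 0.1 nM final 17beta-estradiol; after 22 h incubation, ONE-Glo reagent and luminescence reading.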

[13] = qHTS assay to identify small molecule HDAC inhibitors (AID 1259364);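 note: wild-type HCT-116 cells with endogenous class I/II HDAC activity; top concentration of the series differs between compounds; nearly all actives have a fitted effect of over 45% in size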
Outline: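 After a 2 hr compound incubation (37C, 5% CO2), HCT-116 cells seeded at 1,500/well the day before received HDAC-Glo reagent; signal read as luminescence after 30 min at room temperature.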

[14] = qHTS assay to identify small molecule HDAC inhibitors - cell viability counter screen (AID 1259365)
Outline: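 HCT-116 (wild type), 1,500 cells/well, overnight 37C/5% CO2; compound in DMSO 2hr; CellTiter-Glo 30min RT; luminescence read.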

[15] = qHTS assay to identify small molecule agonists of the sonic hedgehog signaling (Shh) pathway - cell viability counter screen (AID 1259366); note: nearly all actives have a fitted effect of over 50% in size
Outline: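 CellTiter-Fluor fluorescence read-out, 1 hr at 37C, added after 23hr compound exposure. Cells: 3T3 Gli1-Luc, an NIH/3T3 clone with stably integrated Gli1-Luc reporter, plated 4hr before compound.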

[16] = qHTS assay to identify small molecule antagonists of the sonic hedgehog signaling (Shh) pathway - cell viability counter screen (AID 1259367); note: nearly all actives have a fitted effect of over 55% in size
Outline: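 CellTiter-Fluor signal in conditioned medium-stimulated 3T3 Gli1-Luc cells, 23 hr compound exposure, 37C.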

[17] = qHTS assay to identify small molecule agonists of the sonic hedgehog signaling (Shh) pathway (AID 1259368; calls by dose curve;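 note: NIH/3T3-derived 3T3Gli1-Luc cells carrying a stable Gli1-driven firefly luciferase reporter; series mostly up to about 92 µM; nearly all actives have a fitted effect of over 15% in size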)
Outline: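 Stable NIH/3T3 Gli1-Luc reporter clone; 24 hr cpd exposure after a 4 hr settling period; luminescence endpoint.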

[18] = qHTS assay to identify small molecule antagonists of the sonic hedgehog signaling (Shh) pathway (AID 1259369; calls by dose curve; note: nearly all actives have a fitted effect of over 45% in size; note: potency is the fitted concentration of half-maximal effect)
Outline: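 Gli1 transcriptional reporter (firefly Luc) in NIH/3T3 background, conditioned-medium activated. 24hr exposure, luminescence endpoint.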

[19] = target: Androgen receptor (Homo sapiens) (UniProt P10275); assay: qHTS assay to identify small molecule antagonists of the androgen receptor (AR) signaling pathway using the MDA cell line in the presence of 0.5 nM R1881 (AID 1259243); note: nearly all actives have a fitted effect of over 50% in size
Outline: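 Cells: MDA-kb2 (MMTV-luc). Stimulus: 0.5 nM R1881. Time: 16 hr, 37C, no CO2. Detection: ONE-Glo luminescence after 30 min at RT.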

[20] = qHTS assay to identify small molecule phospholipidosis (PLD) inducers (AID 1259344; active = well fitted curve in the direction sought with a large enough effect; an effect the other way counts as inactive or inconclusive)
Outline: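 Accumulated phospholipid, stained red by LipidTOX during 24 h compound treatment of HepG2 cells at 37 C, is quantified from images as pit number and intensity, normalised per cell using Hoechst-stained nuclei.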

Estrogen receptor (Homo sapiens), sequence (P03372 whole entry, looked up): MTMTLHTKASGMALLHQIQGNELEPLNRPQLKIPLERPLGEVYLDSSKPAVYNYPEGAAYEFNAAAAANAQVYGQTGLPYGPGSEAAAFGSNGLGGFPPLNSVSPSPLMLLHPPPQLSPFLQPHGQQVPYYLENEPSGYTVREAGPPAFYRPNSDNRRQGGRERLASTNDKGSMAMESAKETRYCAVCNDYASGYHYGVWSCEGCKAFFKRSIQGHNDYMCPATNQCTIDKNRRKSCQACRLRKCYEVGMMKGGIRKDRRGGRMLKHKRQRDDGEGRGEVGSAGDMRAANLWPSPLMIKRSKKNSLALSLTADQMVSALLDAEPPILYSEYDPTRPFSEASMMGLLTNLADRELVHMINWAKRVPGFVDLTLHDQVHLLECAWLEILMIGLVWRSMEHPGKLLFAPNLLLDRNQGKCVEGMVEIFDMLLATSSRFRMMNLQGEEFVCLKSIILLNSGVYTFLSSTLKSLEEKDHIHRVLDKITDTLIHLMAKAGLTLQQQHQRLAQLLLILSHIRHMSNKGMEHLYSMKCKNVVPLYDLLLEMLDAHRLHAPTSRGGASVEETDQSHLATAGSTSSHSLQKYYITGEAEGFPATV
Androgen receptor (Homo sapiens), sequence (P10275 whole entry, looked up): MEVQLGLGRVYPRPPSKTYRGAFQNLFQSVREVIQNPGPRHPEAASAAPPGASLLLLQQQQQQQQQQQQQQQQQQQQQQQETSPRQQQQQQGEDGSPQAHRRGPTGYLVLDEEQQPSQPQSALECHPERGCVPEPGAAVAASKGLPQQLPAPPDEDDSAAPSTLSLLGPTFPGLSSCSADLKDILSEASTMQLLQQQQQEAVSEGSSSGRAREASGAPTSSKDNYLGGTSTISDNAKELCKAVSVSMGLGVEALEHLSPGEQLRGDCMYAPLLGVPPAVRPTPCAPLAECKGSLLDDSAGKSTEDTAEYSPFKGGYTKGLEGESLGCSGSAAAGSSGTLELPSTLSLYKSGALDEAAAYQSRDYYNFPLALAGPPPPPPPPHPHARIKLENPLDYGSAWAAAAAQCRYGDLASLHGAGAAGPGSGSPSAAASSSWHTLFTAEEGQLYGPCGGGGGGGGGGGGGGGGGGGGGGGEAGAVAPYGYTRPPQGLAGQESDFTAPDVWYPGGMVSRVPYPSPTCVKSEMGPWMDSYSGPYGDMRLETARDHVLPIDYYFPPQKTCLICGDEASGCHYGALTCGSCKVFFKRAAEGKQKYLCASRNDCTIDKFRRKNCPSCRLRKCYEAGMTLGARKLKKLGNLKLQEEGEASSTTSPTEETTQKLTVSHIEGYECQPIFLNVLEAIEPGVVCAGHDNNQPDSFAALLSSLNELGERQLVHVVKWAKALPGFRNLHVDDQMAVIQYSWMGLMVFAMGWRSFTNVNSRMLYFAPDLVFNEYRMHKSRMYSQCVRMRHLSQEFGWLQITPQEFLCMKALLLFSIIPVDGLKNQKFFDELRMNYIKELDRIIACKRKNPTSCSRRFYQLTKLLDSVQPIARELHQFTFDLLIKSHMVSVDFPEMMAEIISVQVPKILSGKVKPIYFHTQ

O=C(CCCl)NCc1ccccc1
Potency [1]: inactive
Potency [2]: inactive
Potency [3]: inactive
outcome [4]: inactive
Potency [5]: inactive
Potency [6]: inactive
Potency [7]: inactive
Potency [8]: inactive
Potency [9]: inactive
Potency [10]: inactive
outcome [11]: inactive
Potency [12]: inactive
Potency [13]: inactive
outcome [14]: inactive
Potency [15]: inactive
Potency [16]: inactive
Potency [17]: inactive
Potency [18]: inactive

ICCc1ccccc1
Potency [1]: inactive
Potency [2]: inactive
Potency [3]: inactive
outcome [4]: inactive
Potency [5]: inactive
Potency [6]: inactive
Potency [7]: inactive
Potency [8]: inactive
Potency [9]: inactive
Potency [10]: inactive
outcome [11]: inactive
Potency [12]: 67.2 µM (active)
Potency [13]: inactive
outcome [14]: inactive
Potency [17]: inactive
Potency [18]: 16.9 µM (active)

CCOC(=O)c1cc(=O)c2c(OCC(COc3cccc4oc(C(=O)OCC)cc(=O)c34)OC(=O)[C@@H](N)CCCCN)cccc2o1
Potency [1]: inactive
Potency [2]: inactive
Potency [3]: inactive
outcome [4]: inactive
Potency [5]: inactive
Potency [6]: inactive
Potency [7]: inactive
Potency [8]: inactive
Potency [9]: inactive
Potency [10]: inactive
outcome [11]: inactive
Potency [19]: inactive
Potency [13]: inactive
outcome [14]: inactive
Potency [15]: inactive
Potency [16]: inactive
Potency [17]: inactive
Potency [18]: inactive

O=c1oc2c(O)c(O)cc3c(=O)oc4c(O)c(O)cc1c4c23
cytotoxicity [1]: -11.8% [at 15.8 µM]
cytotoxicity increase [2]: 19.5% [at 15.8 µM]
cytotoxicity increase [3]: 7.37% [at 15.8 µM]
activity change, negative = cytotoxic [4]: -6.97% [at 15.8 µM]
activity change, negative = cytotoxicity [5]: -7.55% [at 15.8 µM]
activity change, negative = cytotoxicity [6]: -0.845% [at 15.8 µM]
activity change [7]: 13% [at 15.8 µM, stronger effect = higher value]
activity change, negative = cytotoxicity [8]: 0.919% [at 15.8 µM]
cytotoxicity increase [9]: -1.27% [at 15.8 µM]
activity change, negative = cytotoxicity [10]: 3.69% [at 19 µM]
viability change, negative = cytotoxic [11]: -6.98% [at 19 µM]
activity change, negative = inhibition [12]: 1.12% [at 19 µM]
outcome [20]: inactive
activity change, negative = inhibition [13]: -0.133% [at 19 µM]
activity change, negative = cytotoxicity [14]: 2.83% [at 19 µM]
viability change, negative = cytotoxic [15]: -17.2% [at 19 µM]
viability change, negative = cytotoxic [16]: 1.3% [at 19 µM]
activity change [17]: -1.7% [at 18.9 µM, stronger effect = higher value]
activity change, negative = inhibition [18]: 14.9% [at 19 µM]

CN(C)Cc1ccccc1
Potency [1]: inactive
Potency [2]: inactive
Potency [3]: inactive
outcome [4]: inactive
Potency [5]: inactive
Potency [6]: inactive
Potency [7]: inactive
Potency [8]: inactive
Potency [9]: inactive
Potency [10]: inactive
outcome [11]: inactive
Potency [19]: inactive
outcome [20]: inactive
Potency [13]: inactive
outcome [14]: inactive
Potency [15]: inactive
Potency [16]: inactive
Potency [17]: inactive
Potency [18]: inactive

CO[Si](C)(C)OC
Potency [1]: inactive
Potency [2]: inactive
Potency [3]: inactive
outcome [4]: inactive
Potency [5]: inactive
Potency [6]: inactive
Potency [7]: inactive
Potency [8]: inactive
Potency [9]: inactive
Potency [10]: inactive
outcome [11]: inactive
Potency [12]: inactive
Potency [13]: inactive
outcome [14]: inactive
Potency [15]: inactive
Potency [16]: inactive
Potency [17]: inactive
Potency [18]: inactive
